Source: PubChem BioAssay (Tox21)
Activity calls are given as the source filed them. A call without a number means that no potency is given here. Calls come from the whole dose curve.

target: Muscarinic acetylcholine receptor M1 (Homo sapiens) (UniProt P11229); test: Cholinergic receptor muscarinic 1 (CHRM1) small molecule agonists, cell-based qHTS assay (AID 1963589); settings: CHRM1-CHO cells, agonist mode, calcium flux fluorescence; series mostly up to 76.8 µM; note: nearly all actives have a fitted effect of over 35% in size
Sequence (P11229 whole entry, looked up): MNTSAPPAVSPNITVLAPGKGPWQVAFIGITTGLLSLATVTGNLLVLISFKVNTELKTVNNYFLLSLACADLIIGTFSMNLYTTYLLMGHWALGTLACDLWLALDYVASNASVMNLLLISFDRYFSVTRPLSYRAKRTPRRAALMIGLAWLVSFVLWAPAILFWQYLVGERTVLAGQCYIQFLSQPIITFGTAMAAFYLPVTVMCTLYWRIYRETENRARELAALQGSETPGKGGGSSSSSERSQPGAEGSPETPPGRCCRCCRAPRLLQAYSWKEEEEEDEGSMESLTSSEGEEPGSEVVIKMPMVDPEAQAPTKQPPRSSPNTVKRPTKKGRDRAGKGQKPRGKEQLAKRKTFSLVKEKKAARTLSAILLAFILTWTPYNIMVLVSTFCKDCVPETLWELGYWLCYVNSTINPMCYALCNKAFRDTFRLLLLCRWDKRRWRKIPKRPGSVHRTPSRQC
Text: National Center for Advancing Translational Sciences [NCATS]
Division of Preclinical Innovation [DPI]
U.S. Environmental Protection Agency [EPA]
National Institutes of Environmental Health Sciences [NIEHS]
National Toxicology Program [NTP]
U.S. Food and Drug Administration [FDA]
The CHRM1 is a muscarinic receptor. This receptor plays a crucial role in learning and memory processes and has long been identified as a promising therapeutic target for the improvement of cognitive decline in Alzheimer's disease (AD). The CHRM1-CHO cell line stably expressing human muscarinic acetylcholine receptor M1 (CHRM1) can be used for screening agonists and antagonists of interactions between CHRM1 and its ligands. The CHRM1-CHO Calcium Flux Assay is a homogeneous fluorescence-based assay for detecting the intracellular calcium level using FDSS kinetic plate reader system.
CHRM1-CHO cells were dispensed at 1000 cells/3uL/well in 1536-well black-clear bottom plates using a Multidrop Dispenser. After the assay plates were incubated at a 37 C/5% CO2 incubator for 18 h, 3 uL of Dye Loading Buffer was transferred to the assay plate by a Flying Reagent Dispenser. The assay plates were incubated at 37 C for 1h. For agonist mode, 23 nL of compounds dissolved in DMSO, positive controls or DMSO only was transferred to the assay plate by a pin tool. […] Each test compound was measured at 15 concentrations in three independent runs.

Q: `NC(=O)c1cccc([N+](=O)[O-])c1` was tested. Which Potency did it give?
A: inactive

Q: `CCCCCCCCCCCCOCCO` was tested. Which Potency did it give?
A: inactive

Q: `CC(C)(C)c1ccc(S)cc1` was tested. Which Potency did it give?
A: inactive

Q: `CN1Cc2c(N)cccc2C(c2ccccc2)C1` (stereo not given) was tested. Which Potency did it give?
A: inactive

Q: Which Potency does the source give for `O=C(c1ccccc1O)c1ccccc1O` here?
A: inactive

Q: `CCC(=O)OC` was tested. Which Potency did it give?
A: inactive

Q: `O=C(NCC1CCCCN1)c1cc(OCC(F)(F)F)ccc1OCC(F)(F)F` (stereo not given) was tested. Which Potency did it give?
A: inactive

Q: With `OCc1c2ccccc2cc2ccccc12` as the compound, how does the Potency read?
A: inactive

Q: For `O=[N+]([O-])c1ccc2nc[nH]c2c1`, which Potency is on record?
A: inactive

Q: For `CCO/C([O-])=N/c1c[n+](N2CCOCC2)no1`, which Potency is on record?
A: inactive

Q: For `N=C(N)c1ccccc1`, which Potency is on record?
A: inactive

Q: How did the Potency turn out when `O=C(O)CNC(=O)c1ccc(CO)o1` was run?
A: inactive

Q: `CCOC(=O)NCCC[Si](OCC)(OCC)OCC` was tested. Which Potency did it give?
A: inactive

Q: `Cc1ccc(C(=O)O)cc1` was tested. Which Potency did it give?
A: inactive

Q: Which Potency does the source give for `CCCC[O][Al]([O]CCCC)[O]CCCC` here?
A: inactive

Q: For `C#CC(O)CCC` (stereo not given), which Potency is on record?
A: inactive

Q: How did the Potency turn out when `Oc1ccc(Cl)cc1Sc1cc(Cl)ccc1O` was run?
A: inactive

Q: How did the Potency turn out when `Cc1cc(C)c(C(=O)O)c(C)c1` was run?
A: inactive

Q: With `CC1CCC(C(C)(C)S)C(=O)C1` (stereo not given) as the compound, how does the Potency read?
A: inactive

Q: With `O=C(CCNNC(=O)c1ccncc1)NCc1ccccc1` as the compound, how does the Potency read?
A: inactive

Q: Which Potency does the source give for `COCC(O)CO` (stereo not given) here?
A: inactive

Q: Which Potency does the source give for `O=c1cccc[nH]1` here?
A: inactive

Q: `Oc1ccc(C(c2ccc(O)cc2)C(Cl)(Cl)Cl)cc1` was tested. Which Potency did it give?
A: inactive

Q: `CSc1nnc(C(C)(C)C)c(=O)[nH]1` was tested. Which Potency did it give?
A: inactive

Q: `CCCN1CCCC[C@H]1C(=O)Nc1c(C)cccc1C` was tested. Which Potency did it give?
A: inactive

Q: How did the Potency turn out when `CCCCCC=O` was run?
A: inactive

Q: Which Potency does the source give for `ClC/C=C\CCl` here?
A: inactive

Q: With `COC(/C=C(\C)CCC=C(C)C)OC` as the compound, how does the Potency read?
A: inactive

Q: How did the Potency turn out when `CCOC(=O)c1ccc(O)c(O)c1` was run?
A: inactive

Q: How did the Potency turn out when `CCC(=O)OC(C)c1ccccc1` (stereo not given) was run?
A: inactive

Q: For `CC1(C)[C@H](C(=O)OCc2cccc(Oc3ccccc3)c2)[C@@H]1C=C(Cl)Cl`, which Potency is on record?
A: inactive

Q: Which Potency does the source give for `O=C(Oc1ccccc1)c1ccc(O)cc1` here?
A: inactive

Q: For `O=C(O)c1cc(=O)c2ccccc2o1`, which Potency is on record?
A: inactive

Q: How did the Potency turn out when `O=C1c2cccc(O)c2C(=O)c2c(O)cccc21` was run?
A: inactive

Q: How did the Potency turn out when `C[C@@H]1CC(=O)NN=C1c1ccc(NN=C(C#N)C#N)cc1` was run?
A: inactive

Q: `CSc1ccc(C(=O)c2[nH]c(=O)[nH]c2C)cc1` was tested. Which Potency did it give?
A: inactive

Q: For `O=S(=O)(O)c1ccc2cc(O)c(S(=O)(=O)O)cc2c1`, which Potency is on record?
A: inactive

Q: With `CCCCCCN` as the compound, how does the Potency read?
A: inactive

Q: For `NCc1cccc(CN)c1`, which Potency is on record?
A: inactive

Q: How did the Potency turn out when `C=C(C)C(=O)OCCC(F)(F)C(F)(F)C(F)(F)C(F)(F)C(F)(F)C(F)(F)F` was run?
A: inactive
